Bioassay records: PubChem, National Center for Advancing Translational Sciences (NCATS)
In the library only some 2.4% were active in any assay of this set; here they are far more common.
D2 ag-1: Beta-Arrestin HTS for Positive Allosteric Modulators of the Human D2 Dopamine Receptor: Agonists | D(2) dopamine receptor (Homo sapiens), P14416 | DiscoveRx PathHunter D2 beta-arrestin, luminescence, 90 min; 100% = 57 uM dopamine signal | 360,000 compounds, 0.084% hits | AID 624465, 2012 | activation, % (concentration not given with the values); in the data active = activation above about 40%; inconclusive = between about 15% and that limit
Target sequence (P14416 whole entry, looked up): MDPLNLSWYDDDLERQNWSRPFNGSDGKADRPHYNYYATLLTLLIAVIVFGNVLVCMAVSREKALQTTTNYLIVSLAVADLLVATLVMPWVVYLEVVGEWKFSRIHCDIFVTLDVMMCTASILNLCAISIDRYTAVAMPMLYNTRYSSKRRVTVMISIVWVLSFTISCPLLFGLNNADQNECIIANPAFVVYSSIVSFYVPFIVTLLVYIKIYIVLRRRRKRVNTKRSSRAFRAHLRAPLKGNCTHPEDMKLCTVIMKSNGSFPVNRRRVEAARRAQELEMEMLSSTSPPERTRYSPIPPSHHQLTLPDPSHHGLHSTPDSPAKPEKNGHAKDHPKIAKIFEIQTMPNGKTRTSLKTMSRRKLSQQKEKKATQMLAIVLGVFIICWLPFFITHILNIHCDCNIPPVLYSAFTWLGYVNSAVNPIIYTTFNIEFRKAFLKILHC
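DiscoveRx PathHunter D2 beta-arrestin cells (2,100/well) attached overnight, then compound-stimulated 90 min at 37 C in HBSS/10 mM HEPES/0.1% Tween-20 buffer; beta-galactosidase complementation read by luminescence after 1 h at ambient temperature. Dopamine 57 uM final (EC100) as control.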
D2 PAM-1: HTS Assay for Positive Allosteric Modulators of the Human D2 Dopamine Receptor: Primary Screen for Potentiators. AID 485347, 2010. 340,000 compounds, 0.34% hits. HEK293 T-REx D2, calcium flux, EC20 dopamine potentiation. potentiation, % at 10 µM;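 active = potentiation over 3 SD above the plate norm, cut at about 30% in these data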; also: 0% is about no effect
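Potentiation of an EC20 dopamine calcium response is measured in a force-coupled, tetracycline-inducible Hek293 Trex D2 line. Compound-only kinetic reads over 180 s flag agonists before dopamine addition.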
D2 ag-2: HTS Assay for Allosteric Agonists of the Human D2 Dopamine Receptor: Primary Screen for Agonists; D(2) dopamine receptor (Homo sapiens), P14416; HEK293 T-REx D2 cells, calcium flux agonist mode; activation, % at 2 µM; 340,000 compounds, 0.53% hits;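 active = activation over 3 SD above normal in the single-dose calcium agonist read, cut at about 30% in these data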; also: 0% is about no effect
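HEK293 Trex D2 cells, tetracycline-induced, o/n 30 C 5% CO2; no-wash Ca dye, RT 30–90 min; 10-cycle baseline, 23 nl cpd added, kinetic Ca read 180 s; agonist hits = positive Ca response.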
D2 PAM-2: Beta-Arrestin HTS for Positive Allosteric Modulators of the Human D2 Dopamine Receptor: Potentiators; DiscoveRx D2 beta-arrestin cells, luminescence, 90 min; 100% = 57 uM dopamine signal; potentiation, % (concentration not given with the values); 360,000 compounds, 0.23% hits; AID 624464, 2012; in the data active = potentiation above about 50%; inconclusive = mostly about 30% to 49%
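D2 cells co-treated with compound plus 50 nM dopamine (EC20) for 90 min at 37 deg C to detect potentiation. Beta-arrestin recruitment was read as enzyme-fragment luminescence after 1 h at ambient temperature. Full response was set by 57 uM dopamine.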
D2 antag: HTS Assay for Allosteric Antagonists of the Human D2 Dopamine Receptor: Primary Screen for Antagonists; D(2) dopamine receptor (Homo sapiens), P14416; HEK293 TREx D2 cells, calcium flux, dopamine EC80; inhibition, % at 10 µM; 340,000 compounds, 2% hits; AID 485344, 2010; in the data active = inhibition above about 30%; inactive = below that, where a call was filed; also: 0% is about no effect
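In this primary screen, negative modulation is detected by tracking calcium flux after an EC80 dopamine challenge in inducible HEK293 T-REx D2 cells preexposed to test compound for 180 s.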
* = called active by the depositor; ? = inconclusive; / = not tested or not shown.

SMILES | D2 ag-1 | D2 PAM-1 | D2 ag-2 | D2 PAM-2 | D2 antag
Cc1[nH]c2ccccc2c1/C=N/Nc1ccc([N+](=O)[O-])cc1 | -11.8 | -1.6 | 21.9 | -17.5 | 20.0
Cc1cc(Cl)c2oc(C(=O)N3CCOCC3)c(C)c2c1 | -1.9 | / | / | -7.1 | /
COc1ccc(NC(=O)c2ccc3c(c2)C(=O)N(CC2CCCO2)C3=O)cc1 (centres undefined) | 5.0 | 4.4 | 0.1 | -2.6 | 4.0
COc1ccc(OC)c(/C=C/C(=O)Nc2ccc3c(c2)CCC3)c1 | -2.0 | -25.9 | -0.6 | -42.4 | 49.4*
O=C(O)c1ccc(NS(=O)(=O)c2ccc(N3C(=O)CCC3=O)cc2)cc1 | -5.5 | -15.8 | -0.8 | -7.8 | 38.7*
NC(=S)N/N=C/c1cccc(O)c1O | 2.5 | -1.9 | 0.1 | 15.5 | -5.7
COc1ccccc1CCNC(=O)Cn1ccc2cc(S(=O)(=O)N3CCC(C)CC3)ccc21 | 0.9 | 34.4* | 0.0 | -5.7 | 4.9
COc1cc(NC(=O)c2noc(C)c2[N+](=O)[O-])c(OC)cc1Cl | 44.6* | -4.1 | -1.5 | 3.0 | -17.0
CCOC(=O)c1cc(-c2ccc(F)cc2)n(CCC(=O)NCc2ccc(C)cc2)c1C | / | 14.9 | 0.7 | / | /
CC(C)(Oc1ccc(Cl)cc1)C(=O)N1CCN(c2ccccn2)CC1 | -3.3 | 2.1 | -0.8 | -19.9 | 43.0*
OCC(CO)(CO)N=Cc1c(O)ccc2ccccc12 | 8.4 | -7.2 | -0.3 | 50.2* | -10.1
CCCCCCc1cc2cc(C(=O)OCC)c(=O)oc2cc1O | -4.1 | 3.4 | 5.0 | -6.0 | -2.0
Cc1ccc(C)c(OCCn2cc(C(=O)c3cccs3)c3ccccc32)c1 | / | -13.9 | 1.8 | / | /
CC1=CC(C)(C)Nc2ccc(OC(=O)CCN3C(=O)c4ccccc4C3=O)cc21 | ? | 1.1 | -0.8 | 130.5* | -1.3
N/C(=N\N=C/c1ccc(Br)cc1)N/N=C\c1ccc(Br)cc1 | -2.4 | -2.7 | -0.4 | -14.1 | 0.9
Cc1ccc(NC(=O)CSc2nnc(-c3cnccn3)n2Cc2ccco2)cc1 | -2.1 | -6.5 | -4.3 | -14.3 | 32.0*
CCCc1cc(=O)[nH]c(SCC(=O)N2CCN(c3ccccc3)CC2)n1 | 0.2 | -4.5 | 0.4 | -19.9 | 38.3*
Clc1ccccc1OCCSc1nnc(-c2cccs2)o1 | / | -18.7 | 0.0 | / | /
COc1cc(Cl)cc2c1Sc1ccccc1/C2=C/CCN(C)C | -4.0 | -22.9 | -2.4 | -33.9 | 63.2*
O=C1C2CCCN2C(c2ccccc2)N1c1nccs1 (centres undefined) | -0.5 | 1.2 | 0.1 | -1.1 | 66.8*
CC(C)c1ccc(S(=O)(=O)N2CCN(CC(O)CN3CCOCC3)CC2)cc1 (centres undefined) | -4.9 | 1.5 | 0.3 | -5.7 | -1.8
CC1(C2CC2)NC(=O)N(CC(=O)Nc2ccc(OC(F)F)cc2)C1=O (centres undefined) | -0.1 | / | / | 1.7 | /
NC(=O)C1=C[C@H](c2ccc3c(c2)OCO3)C[C@H](OCc2ccc(CO)cc2)O1 | 1.0 | -6.6 | 0.0 | -7.8 | 33.1*
Cc1ccc(-c2csc(N3CCN(c4cc5c(cc4Cl)nc(-c4ccncc4)n5CCN4CCCCC4)CC3)n2)cc1 | -1.9 | 5.0 | -0.3 | -11.5 | 3.8
CCCCNC1=CC(=O)C(=O)c2ccccc21 | 51.5* | 9.4 | 0.8 | -7.7 | 2.8
SMILES | D2 ag-1 | D2 PAM-1 | D2 ag-2 | D2 PAM-2 | D2 antag
Brc1ccc(C2Nc3cccc4cccc(c34)N2)o1 | 8.0 | 4.1 | 0.1 | 61.3* | -8.4
CCOC(=O)c1[nH]ncc1CN1CCCC(C(=O)c2cc(Cl)ccc2OC)C1 (centres undefined) | -0.2 | -26.6 | 0.7 | -5.6 | 72.9*
CCCCn1c(=O)c(C(=O)OCC)c(O)c2ccccc21 | -0.4 | 7.7 | 1.3 | 12.5 | 38.4*
COc1ccc(Cl)cc1C(=O)NCCN(C)C | -2.0 | -19.4 | -0.2 | -26.1 | 33.5*
CC(NC(=O)c1ccco1)C(c1cccs1)N1CCN(c2ccccc2F)CC1 (centres undefined) | -1.2 | 37.7* | -0.7 | 7.7 | 21.6
O=C(O)CCS(=O)(=O)c1cccc2cccnc12 | -1.2 | 16.7 | 0.9 | -18.0 | 31.0*
CN(C)S(=O)(=O)c1ccc2c(c1)N(CC(=O)N1CCN(c3cccc(Cl)c3)CC1)CCS2 | / | -4.4 | -0.2 | / | /
CCCCn1c(CCC(=O)O)ccc1-c1cccs1 | 0.2 | -15.7 | -0.2 | -9.5 | 40.4*
CC(C)c1nnc(NC(=O)CCC(=O)Nc2ccc3cn[nH]c3c2)s1 | -2.8 | -8.2 | -0.5 | -17.1 | 60.6*
COc1ccc(NC(=O)CN2CCN(c3ccc(F)cc3)CC2)cc1Cl | -3.3 | -4.5 | 0.8 | -20.0 | 5.4
O=C(c1cc2nc(-c3cccs3)cc(C(F)(F)Cl)n2n1)N1CCCc2ccccc21 | -4.6 | 13.0 | 0.5 | -6.0 | 19.0
Nc1c(Cl)ncnc1NCc1ccccc1 | 3.6 | / | / | -1.6 | 56.1*
Cc1cc(C)cc(NC(=O)NCC(O)COc2ccc([N+](=O)[O-])cc2)c1 (centres undefined) | -1.2 | -18.7 | -2.4 | -10.6 | 38.2*
COc1ccc(Cc2noc(CN(C)CCN3CCc4ccccc4C3)n2)cc1OC | -1.8 | -23.0 | 1.8 | -22.2 | -32.0
COc1ccccc1CN1CC(C(=O)N2CCN(c3ccc(F)cc3)CC2)CC1=O (centres undefined) | 0.3 | 32.3* | -0.8 | -11.0 | -9.3
Cc1cccc(N(CC(=O)N(C)Cc2ccccc2)S(=O)(=O)c2ccccc2)c1C | / | 7.5 | -0.5 | / | /
CCOC(=O)c1ccc(NC(=O)CC2C(=O)N(c3ccccc3)C(=O)N2C2CCCCC2)cc1 (centres undefined) | / | 20.0 | 1.2 | / | /
COc1ccccc1C(=O)Nc1ccnn1C1CCN(Cc2ccn[nH]2)CC1 | -4.0 | 6.6 | 0.7 | -17.1 | 3.5
O=C(CSc1nccn1-c1ccc(F)cc1)Nc1ccc2c(c1)OCO2 | -4.3 | 39.3* | 1.0 | -7.8 | -29.0
